MEX-5 binding = MEX-5 zinc finger RNA-binding disruptors – biochemical, C. elegans, fluorescence polarization, MLPCN library, primary screen; activity score (negative = inhibition of binding), % at 10 µM; MEX-5/FITC-TCR2 RNA binding; active compounds read low; Zinc finger protein mex-5 (Caenorhabditis elegans), Q9XUB2; 300,000 tested, 0.38% active;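 active means inhibition past about -25% in most replicates, and total fluorescence under double the plate's negative control median, limit read from the data; inconclusive means replicates evenly split on the limit, or fluorescence at least double controls; inactive means too little inhibition in most replicates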;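 further: 0% = DMSO and -100% = 5 µM competing unlabeled TCR2 RNA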
Target sequence (Q9XUB2 whole entry, looked up): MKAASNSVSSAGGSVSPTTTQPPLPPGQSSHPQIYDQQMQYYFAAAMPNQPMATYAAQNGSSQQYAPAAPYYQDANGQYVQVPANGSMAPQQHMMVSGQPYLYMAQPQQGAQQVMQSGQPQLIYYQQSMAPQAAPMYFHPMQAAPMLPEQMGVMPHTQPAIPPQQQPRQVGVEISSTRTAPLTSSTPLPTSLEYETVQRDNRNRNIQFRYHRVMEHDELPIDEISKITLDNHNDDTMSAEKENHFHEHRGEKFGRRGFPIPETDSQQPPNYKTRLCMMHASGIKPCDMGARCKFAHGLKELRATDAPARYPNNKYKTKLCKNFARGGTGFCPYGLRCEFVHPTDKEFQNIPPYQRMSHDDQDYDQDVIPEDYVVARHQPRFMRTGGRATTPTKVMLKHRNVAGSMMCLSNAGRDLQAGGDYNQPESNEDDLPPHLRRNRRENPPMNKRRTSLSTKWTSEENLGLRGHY
V-ATPase pHluor = regulators of yeast V-ATPase proton pumping, primary screen, pHLuorin cytosolic pH fluorescence. S. cerevisiae. response, % at 10 µM. 350,000 tested, 0.37% active; in the data active means response mostly above about 7.3%, no sharp cut-off; inactive means mostly below about 5.4%; further: actives read high
VLA-4 inh = inhibition in human VLA-4 binding assay, primary screen, VLA-4 allosteric modulator project, MLPCN library, flow cytometry, VLA-4 expressing cells; Integrin alpha-4 (Homo sapiens), P13612; ligand binding flow cytometry; inhibition, % (about 7 µM as worked out from the volumes in the protocol); 330,000 tested, 0.2% active; AID 2557, 2010; in the data active means inhibition above about 50%
Granule exo inh = LAMP-1 surface exposure blockers, TALL-104 cells – cell-based, flow cytometry, MLPCN library, primary screen | AID 651702, 2012 | TALL-104 LAMP-1 surface exposure; cells stimulated with thapsigargin and PMA | 360,000 tested, 0.66% active | inhibition, % at 10 µM;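 active means inhibition above about 55%, limit read from the data; inconclusive means no clear call, values can overlap the other calls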
GASC-1 inh = inhibitors of GASC-1 histone demethylase, primary screen, biochemical, fluorescence, DELFIA europium; Lysine-specific demethylase 4C (Homo sapiens), Q9H3R0; GST-JMJD2C(1-420) H3K9me3 demethylation; inhibition, % at 2.35 µM; 330,000 tested, 0.069% active;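 active means more than half of a compound's replicate wells show inhibition beyond 50%, single wells judged on their own value; inconclusive means some, but no more than half, of replicates pass 50% inhibition; inactive means no replicate passes 50% inhibition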;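 further: signal counts dimethyl H3K9 product captured on neutravidin plate; 0% = median of DMSO wells and 100% = 0.3 times that DMSO median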
m5-HT2A agonist = mouse Htr2a agonists via beta-arrestin recruitment, primary screen, cell-based, luminescence; 5-hydroxytryptamine receptor 2A (Mus musculus), P35363; 360,000 tested, 0.66% active; CHO-K1 mHTR2A beta-arrestin complementation; percent of 30 µM serotonin response; activation, % at 7.6 µM;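 active means activation above a run cutoff, the mean activation of all tested compounds plus 3 SD, cut at about 14% in these data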;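 further: 0% = plate median of compound wells and 100% = 30 µM serotonin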
MOR ag counter = OPRM1 agonists via beta-arrestin recruitment, confirmation, counter-screen for mouse HTR2A agonist project, cell-based, luminescence, single concentration. 2,300 tested, 5.3% active. U2OS OPRM1 beta-arrestin PathHunter; DMSO 0%, DAMGO 9.3 µM 100%. activation, % at 9.3 µM. shares compounds with m5-HT2A agonist. AID 624380, 2012;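 active means mean activation above the mean of DMSO-only wells plus 3 SD, cut at about 0.5% in these data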
HTR2A ag conf = mouse HTR2A agonists, beta-arrestin recruitment, confirmation, cell-based, luminescence, CHO-K1 PathHunter, triplicate; DMSO 0%, 30 µM serotonin 100%; 2,300 tested, 19% active; activation, % at 7.6 µM; shares compounds with m5-HT2A agonist;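 active means mean activation across triplicates above the hit threshold derived in the original primary screen, cut at about 15% in these data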
The depositor's hits bear a star; ? = inconclusive; nt = not tested or not shown. Shown are actives, neighbours in structure and some others; about 2.2% of the full set was active somewhere.

SMILES	MEX-5 binding	V-ATPase pHluor	VLA-4 inh	Granule exo inh	GASC-1 inh	m5-HT2A agonist	MOR ag counter	HTR2A ag conf
CCOC(=O)Cn1c(=O)n(Cc2ccc(C)cc2)c(=O)c2cccnc21	1	0	10	4	9	50*	-1	-3
Cc1ccc(NC(=O)CCN2C(=O)c3ccccc3C2=O)cc1	-1	2	8	-1	0	23*	0	-3
CC(=O)c1ccc(NC(=O)C(C)O/N=C(\N)c2ccccc2)cc1 (stereo not given)	nt	4	7	2	-5	15*	-1	-4
CC(C)C(C)N(Cc1ccc(C(=O)O)cc1)C(=O)c1ccc2ccccc2n1 (stereo not given)	0	-1	0	-1	3	3	nt	nt
C=CCOc1ccc(C(c2c(O)nc(SC)[nH]c2=O)c2c(O)nc(SC)[nH]c2=O)cc1	-2	3	-7	20	7	1	nt	nt
O=C(NCc1ccco1)C1CCN(S(=O)(=O)c2cccc([N+](=O)[O-])c2)CC1	1	1	6	3	-14	8	nt	nt
CC(C)[C@H](NC(=O)C1CC(=O)N(c2ccc3c(c2)OCCO3)C1)C(=O)NC1CCCC1 (stereo not given in full)	-1	4	-1	-12	-9	22*	-1	-3
Cn1c(N)c(N2CCCCC2)c(=O)n(CC(=O)Nc2cccc(C#N)c2)c1=O	nt	1	-7	1	-6	20*	-1	-5
O=C(Cc1cccs1)NNC(=S)NCc1ccco1	1	2	13	-6	-5	15*	-1	-3
O=C(CCCN1CCOCC1)c1ccc2c(c1)OCCO2	-2	0	8	-3	-5	0	nt	nt
N#Cc1ccc(CN2CCN(C(=O)CNS(=O)(=O)c3ccc4c(c3)OCCCO4)CC2)cc1	nt	4	-1	-3	-2	15*	-1	-3
CCN1CCN(c2ccc(S(=O)(=O)N3CCCCC3)cc2NC(=O)Cc2ccccc2)CC1	4	-2	19	9	8	-8	nt	nt
Cc1ccccc1CNS(=O)(=O)c1ccc2c(c1)C(C)(C)C(=O)N2C	2	-6	18	0	-5	-5	nt	nt
CC1CCC(NC(=O)c2ccc(NC3=NC4CS(=O)(=O)CC4S3)cc2)CC1 (stereo not given)	-1	-2	1	-1	6	6	nt	nt
O=S(=O)(NCCc1ccc(F)cc1)c1cc(C(F)(F)F)ccc1Br	nt	0	nt	-5	nt	3	nt	nt
CCC(c1nnnn1-c1c(C)cccc1C)N1CCN(C/C=C/c2ccccc2)CC1 (stereo not given)	nt	nt	nt	12	nt	27*	0	78*
O=C(Nc1ccc(Cl)cc1)Nc1nc(-c2ccccc2O)cs1	1	-4	4	-1	0	14*	0	2
S=c1[nH]nc(CSCc2ccccc2Cl)n1C1CCCCC1	1	3	nt	1	-9	29*	0	-1
Cc1ccc(O)c(NC(=O)c2cc3nc4c(c(C(F)(F)F)n3n2)CCc2ccccc2-4)c1	0	-3	-1	-2	19	16*	0	9
CC(C)N=C1NN=C(c2ccc(Cl)c(Cl)c2)CS1	4	1	nt	-1	-6	0	nt	nt
CCCc1ccccc1OCCNS(=O)(=O)c1cc2c(cc1C)OCC(=O)N2	1	3	4	19	2	6	nt	nt
CC12CCCCC1C(C(N)=O)C(=O)O2 (stereo not given)	nt	1	nt	-6	nt	5	nt	nt
CC1(C(=O)NS(=O)(=O)c2ccc(Cl)cc2)CCN1C(=O)C1(c2ccc(Cl)cc2)CC1 (stereo not given)	nt	nt	nt	-4	nt	15*	-1	-1
CCOC(=O)c1ccc[n+](CC(=O)Nc2cc(C(F)(F)F)ccc2Cl)c1	0	5	-5	-1	4	-3	nt	nt
COc1cc(CC(=O)OCC(=O)Nc2ccc(N(C)C)cc2)cc(OC)c1OC	nt	0	-2	0	4	-5	nt	nt
SMILES	MEX-5 binding	V-ATPase pHluor	VLA-4 inh	Granule exo inh	GASC-1 inh	m5-HT2A agonist	MOR ag counter	HTR2A ag conf
CCCN1CCC(=NNc2ccc(S(=O)(=O)N3CCOCC3)cc2[N+](=O)[O-])CC1	0	0	2	18	20	17*	0	1
Cc1cccc(/C(N)=N/OC(=O)c2ccncc2)c1	-2	9	-7	1	6	25*	0.6*	1
COc1ccc(NC(=O)CSc2nc3ccccc3c(=O)n2CCCN2CCC(C)CC2)c(OC)c1	-1	5	12	11	-8	61*	-1	18*
CCOC(=O)c1c2ccc(OCC(=O)NN)cc2n2ccccc12	-7	6	11	5	-26	5	nt	nt
Cc1cccc(C)c1NC(=O)COC(=O)CN1C(=O)C2CCCCC2C1=O (stereo not given)	nt	-1	-7	2	nt	1	nt	nt
Cc1ccc(O)c(NC(=O)c2cc(-c3cccs3)on2)c1	0	1	-6	-4	-4	-5	nt	nt
COc1ccc(S(=O)(=O)Cc2ccc(C(=O)N3CCOCC3)o2)cc1	0	3	44	4	3	17*	-1	-2
Cc1ccc(NC(=O)Nn2cnnc2)cc1	-1	-2	-5	-3	-2	16*	-1	0
C[C@@H]1CN[C@H](CCO)/C1=C\c1ccccc1	nt	2	nt	1	nt	16*	-1	6
COCCn1c(SCC(=O)Nc2ccc(OC)cc2OC)nc2ccccc2c1=O	2	7	12	-4	-6	-2	nt	nt
CC(C)(C)N(Cc1ccccc1)C(=O)COC(=O)CCN1C(=O)C2CC=CCC2C1=O (stereo not given)	nt	0	nt	0	nt	15*	-1	-2
O=C(NCc1ccccc1)C1C(c2ccccc2)=Nc2ccccc2N1C(=O)c1cnccn1 (stereo not given)	nt	nt	nt	-8	nt	14*	-1	0
